This is an account of results in the OligoGym collection.
Also: reference of the scale not given here.

For the first assay, the target named is CBWD1. The assay can be described thus: pooled miR-30 sensor sort-seq; sequence = guide strand. The settings on record: shRNA.
Turning to TACATCTTCTTCTGGAACCAGG, the sensor-assay potency score (higher = more potent) was -0.734. As to TTCTTCTGGAACCAGGTCTGTT, the sensor-assay potency score (higher = more potent) is -0.933. With TTGTCTAGTAGCTTCATTGATA, the sensor-assay potency score (higher = more potent) is -0.639.

The next assay has as its target CBWD2. Described as above. The settings on record: shRNA.
As for TTATGGATCTAATTGTCGCTCT, the sensor-assay potency score (higher = more potent) was determined as 0.237.

Take TTTATGGATCTAATTGTCGCTC: the sensor-assay potency score (higher = more potent) is -0.0827. As for TATTTTGAATCCACTATAGTTA, the sensor-assay potency score (higher = more potent) is -0.411.

The target in the next assay is CBWD3. The description is as above. The settings on record: shRNA.
In the case of TATTATCCAATCCTTTTGATAA, the sensor-assay potency score (higher = more potent) is -1.72.

Regarding TACATCTTCTTCTGGAACCAAG, the sensor-assay potency score (higher = more potent) was -0.337. For the sequence TTATCCAATCCTTTTGATAAGA, the sensor-assay potency score (higher = more potent) was -1.37. For TTTATGGATCTAATTGTCGTTC, the sensor-assay potency score (higher = more potent) is -0.438.

Sequence TTACATCTTCTTCTGGAACCAG registered a sensor-assay potency score (higher = more potent) of 0.201. Still for that read-out and setting: next, TTATTATCCAATCCTTTTGATA: -1.04; TTGTCGTTCTTAATTTCTTTAC: -1.76. With TTTATTATCCAATCCTTTTGAT, the sensor-assay potency score (higher = more potent) is -0.0523. For TCTTCTGGAACCAAGTCTGTTT, the sensor-assay potency score (higher = more potent) is -0.303.

A further assay addresses CBX5. The assay is described as above. The settings on record: shRNA.
On to TTTGATGTCATCGGCACTGTTT, for which the sensor-assay potency score (higher = more potent) is -0.553. With TTTAGATTTGATGTCATCGGCA, the sensor-assay potency score (higher = more potent) is -0.103. For TAGATATTCCACTTGTCCCTTA, the sensor-assay potency score (higher = more potent) stood at 0.296. In the case of TATACTTTTTCATAAATTCAGA, the sensor-assay potency score (higher = more potent) is -1.38. As for TCACATTAGCTTCTTTTGCAAG, the sensor-assay potency score (higher = more potent) is -1.01.

TTTTAGATTTGATGTCATCGGC: the sensor-assay potency score (higher = more potent) is -0.344. Consider TAAATTCAGAAATTAGCTCAGG, for which the sensor-assay potency score (higher = more potent) was -0.159. Sequence TTACTTTCTGACTTCTCCCTGG registered a sensor-assay potency score (higher = more potent) of 0.106. Still for that read-out and setting: next, TTAAATCACCACAGGAATCTGT: -0.0279. Still for that read-out and setting: next, TTAGATTTGATGTCATCGGCAC: 0.364. Still for that read-out and setting: next, TTAGGAACATTAAATCACCACA: -0.835; TAAAATGCTATCACAATTTGTG: -0.0381.

For another assay, the target named is CBX7. The assay is described as above. The settings on record: shRNA.
As for TTTAACTCCCAGAACCAGCTGC, the sensor-assay potency score (higher = more potent) came to 0.312. Regarding ATACTCGACTTTACCCTTCCGC, the sensor-assay potency score (higher = more potent) was -0.334. The same measure, in the same setting: next, TAGTTCTTTGAAAGTGACCAGG: -0.792; ATACATCACACAACTTAGCAGA: -0.583.

Sequence TAGAGGAGAATGATAATGGTGG yielded a sensor-assay potency score (higher = more potent) of 0.263.

On to TTCCGCACGCGCTTCTTCCGGA, for which the sensor-assay potency score (higher = more potent) is -0.445. As to TCGTAGGCCATGACGAGGCGGG, the sensor-assay potency score (higher = more potent) is -0.996. On the same count and under the same terms, next, TGTACTTTGGGGGCCATCCTTT: -1.24; TCGATGGCTGTGGCTCTCCAGG: -1.84; TACTCGACTTTACCCTTCCGCA: -1.36. On the same count and under the same terms, next, TCCACTTCACCAGATACTCGAC: -1.35; TTCTTTGAAAGTGACCAGGAAG: -1.2.
